# In the library only some 4.6% were active in any assay of this set; here they are far more common.
# proKLK7 act = proKLK7 zymogen activators, primary screen, biochemical, fluorescence intensity | purified proKLK7, EDANS-DABCYL substrate fluorescence; 100% is mature enzyme control, 0% vehicle | Kallikrein-7 (Homo sapiens), P49862 | activation, % at 7 µM | 0.9% of 370,000 active;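 active means activation above the mean of all tested compounds plus 3 SD, computed per campaign excluding outliers beyond control limits, cut at about 13% in these data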
# ADAM17 inh = ADAM17 inhibitors, primary screen, biochemical, QFRET. Disintegrin and metalloproteinase domain-containing protein 17 (Homo sapiens), P78536. recombinant ADAM17, EDANS/DABCYL FRET peptide cleavage. inhibition, % at 6.95 µM. 0.83% of 370,000 active;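 active means inhibition above the mean of compounds lying between control limits plus 3 SD, set per campaign, cut at about 8.5% in these data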;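 further: 0% = DMSO-only wells as the low control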
# Target sequence (P78536 215-824 limits assumed): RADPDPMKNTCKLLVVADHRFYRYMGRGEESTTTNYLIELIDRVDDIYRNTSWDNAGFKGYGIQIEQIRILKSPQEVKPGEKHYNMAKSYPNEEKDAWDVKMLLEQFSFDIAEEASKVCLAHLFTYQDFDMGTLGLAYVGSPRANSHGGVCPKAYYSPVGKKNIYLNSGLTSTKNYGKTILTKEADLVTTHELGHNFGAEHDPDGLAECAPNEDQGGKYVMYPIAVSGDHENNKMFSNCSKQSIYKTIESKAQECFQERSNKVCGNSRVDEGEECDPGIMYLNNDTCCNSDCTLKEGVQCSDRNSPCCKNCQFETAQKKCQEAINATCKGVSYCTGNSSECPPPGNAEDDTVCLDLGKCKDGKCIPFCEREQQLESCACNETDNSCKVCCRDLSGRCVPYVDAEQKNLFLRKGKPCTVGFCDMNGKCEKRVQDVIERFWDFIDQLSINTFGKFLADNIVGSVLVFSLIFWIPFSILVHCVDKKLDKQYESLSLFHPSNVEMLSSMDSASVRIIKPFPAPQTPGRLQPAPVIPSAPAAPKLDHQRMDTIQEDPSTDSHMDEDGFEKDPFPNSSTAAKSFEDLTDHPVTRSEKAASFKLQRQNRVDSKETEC
# NR3A LBD binder = binders of NR3A ligand-binding domain, primary screen, biophysical, differential scanning fluorimetry, uHTS | AID 1259313, 2017 | 2.5% of 340,000 active | NR3A LBD differential scanning fluorimetry, Tm shift; 0% = protein alone, 100% = glycine-bound protein | Tm shift relative to glycine control, % at 25 µM | Glutamate receptor ionotropic, NMDA 3A (GRIN3A) ligand-binding domain;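 active means melting temperature shift of at least 10% of the positive control shift, at one fixed dose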
# ADAM10 inh = human ADAM10 inhibitors, primary screen, biochemical, QFRET, HTS; Disintegrin and metalloproteinase domain-containing protein 10 (Homo sapiens), O14672; AID 720582, 2013; inhibition, % at 7 µM; recombinant ADAM10, EDANS/DABCYL FRET peptide cleavage, 3 h; 0.62% of 370,000 active;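 active means inhibition above a per-campaign cutoff equal to the mean of compounds falling between control-based bounds plus 3 SD, cut at about 20% in these data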;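 further: 0% = DMSO wells while the 100% control is not disclosed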
# FAS TE block = FAS thioesterase domain inhibitors, primary screen, biochemical, fluorescence intensity, uHTS; recombinant FAS-TE, OMFH fluorogenic substrate, fluorescence endpoint; 0.67% of 360,000 active; Fatty acid synthase (Homo sapiens), P49327; inhibition, % at 15 µM;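 active means compounds whose normalised, plate-corrected inhibition of enzyme fluorescence in the single-dose primary screen is 50% or more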;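 further: 0% = DMSO with enzyme and 100% = substrate without enzyme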
# ADAM10 counter = ADAM10 inhibitors, counter-screen for ADAM17 exosite inhibitor project, biochemical, FRET, human ADAM10; shares compounds with ADAM17 inh; recombinant ADAM10, EDANS/DABCYL FRET peptide cleavage, 3 h; inhibition, % at 6.95 µM; 47% of 2,900 active; AID 743256, 2014;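 active means mean inhibition over the triplicate runs exceeds the activity threshold set in the earlier primary screen, cut at about 20% in these data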;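 further: 0% = DMSO wells and 100% = marimastat wells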
# ADAM17 confirm = ADAM17 inhibitors, hit retest, confirmation, biochemical, QFRET peptide cleavage; shares compounds with ADAM17 inh; recombinant ADAM17, EDANS/DABCYL QFRET peptide cleavage; inhibition, % at 6.95 µM; 65% of 2,900 active;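 active means mean inhibition across replicates above the hit cutoff set in the primary screen, cut at about 8.5% in these data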;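 further: 0% = DMSO wells and 100% = marimastat wells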
# * = called active by the depositor; . = not tested or not shown.
SMILES,proKLK7 act,ADAM17 inh,NR3A LBD binder,ADAM10 inh,FAS TE block,ADAM10 counter,ADAM17 confirm
COc1cc(NC(=S)NCCC(c2ccccc2)c2ccccc2)c(OC)cc1Cl,-1,9.7*,24*,9,30,25*,14*
CC(C)OCCCn1c(=NC(=O)c2ccncc2)c(C#N)cc2c(=O)n3ccccc3nc21,-1,-15,0,-68,-6,.,.
CCCC/C=C1/[C@@H](c2ccc(Cl)cc2)N(Cc2ccc3c(c2)OCO3)C2=N[C@@H](c3ccccc3)CC(=O)N21,0,-1,.,2,.,.,.
O=C(c1ccc(N2CCN(C(=O)c3ccccc3)CC2)cc1)c1cccc(F)c1,2,-3,4,1,14,.,.
Cc1ccc(S(=O)(=O)c2nnn3c2nc(Nc2cccc(C)c2)c2ccccc23)cc1,-1,-3,9,-6,2,.,.
C[C@@H]1CN([C@H](C)CO)C(=O)c2c(c3ccccc3n2C)-c2ccccc2CO[C@H]1CN(C)Cc1ccc(-c2ccccc2)cc1,0,8.9*,.,8,15,17,8
Cc1ccc(NC(=O)c2sc3ncn(CC(=O)N4CCN(c5ccccn5)CC4)c(=O)c3c2C)cc1,1,8,.,4,-1,.,.
O=C(N/N=C/c1cccc(Oc2ccccc2)c1)c1ccncc1,-1,-2,6,-3,-1,.,.
CN(C(=O)c1cccc(NC(=O)Cc2cccc(NC(=O)C3CCN(S(=O)(=O)c4cccc([N+](=O)[O-])c4)CC3)c2)c1)C1CC1,0,2,4,-1,8,.,.
O=C(CN1C(=O)NC2(CCCCC2)C1=O)Nc1cc(C(F)(F)F)ccc1N1CCCC1,0,2,1,-6,4,.,.
C[C@H]1[C@@H](NCc2ccccc2)CC[C@@]23CCCN2C(=O)CCC[C@@H]13,.,-2,.,2,.,.,.
O=C(NC(Cc1c[nH]c2ccccc12)C(=O)O)c1cccs1 (stereo not given),0,2,-6,6,-6,.,.
O=C(CC1Sc2ccccc2NC1=O)OCC(=O)N1CCc2ccccc21 (stereo not given),0,9.2*,3,-2,3,8,8
CCCCC(=O)NC(c1cccc([N+](=O)[O-])c1)c1ccc2cccnc2c1O (stereo not given),0,9.6*,-5,18,12,25*,17*
CCN(CC)S(=O)(=O)c1ccc(C(=O)OCn2nnc3ccccc3c2=O)cc1,0,10*,0,12,18,7,5
Cc1ccc(-n2c(COc3ccccc3)nnc2SCC(=O)Nc2ccccc2-c2ccccc2)cc1,1,8.9*,.,16,.,32*,16*
CC(COc1cccc(F)c1)CN1CCC(C(O)(c2ccccc2)c2ccccc2)CC1 (stereo not given),1,9.8*,.,14,.,11,6
COC(=O)[C@]12C[C@H](CC(=O)NCCCN3CCCC3=O)C(=O)N(Cc3ccccc3)C1=C[C@H](C(C)(C)C)O[C@@H]2C,0,0,.,0,.,.,.
Nc1nc(-c2ccccc2)c(N=Nc2cccc3ccccc23)s1,0,5,6,10,44,.,.
CC(Oc1ccc(Cl)cc1Cl)c1ccnc(N)n1 (stereo not given),0,9.2*,-1,16,2,2,3
COc1cc(OC)cc(-c2cn[nH]c2N)c1,0,9.1*,-1,14,-6,13,13*
